Data: the supplement of paper PMC10849652
Targets with a hit are over-represented here; the source holds about 8,800 in all. About 0.5% of all pairs of compound and target were hits. A number with no mark means an inactive call.

Tests used:
Assay in all cases: log2 fold change, soluble protein after heating vs DMSO (PISA); higher = thermal stabilisation; K562 lysate, 10 uM; active = over 0.2 and 3.5 SD of the protein, either way, in both replicates (recomputed)
vemurafenib = compound: CCCS(=O)(=O)Nc1ccc(F)c(C(=O)c2c[nH]c3ncc(-c4ccc(Cl)cc4)cc23)c1F [vemurafenib]
How it was run: (§1)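 Soluble protein was defined as the supernatant remaining after 21,000xg for 90 min, following pooling of heated aliquots and adjustment to 0.5% NP-40 at 4°C. Before that, crude K562 extract at 1 mg/mL protein in PBS pH 7.4 with 1 mM MgCl2 was treated with 10 μM compound for 30 min and heated for 3 min across 48°C-58°C. Quantification used TMTpro 16plex LC-MS/MS with channel sums equalised, and values are log-two fold changes in thermal stability relative to solvent controls from duplicates.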

[1] = compound: CCCS(=O)(=O)Nc1ccc(F)c(C(=O)c2c[nH]c3ncc(Cl)cc23)c1F
How it was run: as §1

barasertib = compound: CCN(CCCOc1ccc2c(Nc3cc(CC(=O)Nc4cccc(F)c4)[nH]n3)ncnc2c1)CCOP(=O)(O)O [barasertib]
How it was run: as §1

[2] = compound: CC[C@@H]1C(=O)N(C)c2cnc(Nc3ccc(C(=O)NC4CCN(C)CC4)cc3OC)nc2N1C1CCCC1
How it was run: as §1

volasertib = compound: CC[C@@H]1C(=O)N(C)c2cnc(Nc3ccc(C(=O)N[C@H]4CC[C@H](N5CCN(CC6CC6)CC5)CC4)cc3OC)nc2N1C(C)C [volasertib]
How it was run: as §1

[3] = compound: CCn1c(C(=O)N(C2CC2)C2CC2)cc2c3c(ncn3C)c(Nc3cc(C)n(C)n3)nc21
How it was run: as §1

[4] = compound: CCn1cc(-c2ccnc3[nH]c(-c4cccc(CN(C)C)c4)cc23)c(-c2ccc(NC(=O)N(C)C)cc2)n1
How it was run: as §1

[5] = compound: CN1CCC(CNc2ccc3ncc(-c4cccc(OC(F)(F)F)c4)n3n2)CC1
How it was run: as §1

saracatinib = compound: CN1CCN(CCOc2cc(OC3CCOCC3)c3c(Nc4c(Cl)ccc5c4OCO5)ncnc3c2)CC1 [saracatinib]
How it was run: as §1

sotrastaurin = compound: CN1CCN(c2nc(C3=C(c4c[nH]c5ccccc45)C(=O)NC3=O)c3ccccc3n2)CC1 [sotrastaurin]
How it was run: as §1

Sequence of UniProt Q9H4L7 (Q9H4L7 whole entry, looked up): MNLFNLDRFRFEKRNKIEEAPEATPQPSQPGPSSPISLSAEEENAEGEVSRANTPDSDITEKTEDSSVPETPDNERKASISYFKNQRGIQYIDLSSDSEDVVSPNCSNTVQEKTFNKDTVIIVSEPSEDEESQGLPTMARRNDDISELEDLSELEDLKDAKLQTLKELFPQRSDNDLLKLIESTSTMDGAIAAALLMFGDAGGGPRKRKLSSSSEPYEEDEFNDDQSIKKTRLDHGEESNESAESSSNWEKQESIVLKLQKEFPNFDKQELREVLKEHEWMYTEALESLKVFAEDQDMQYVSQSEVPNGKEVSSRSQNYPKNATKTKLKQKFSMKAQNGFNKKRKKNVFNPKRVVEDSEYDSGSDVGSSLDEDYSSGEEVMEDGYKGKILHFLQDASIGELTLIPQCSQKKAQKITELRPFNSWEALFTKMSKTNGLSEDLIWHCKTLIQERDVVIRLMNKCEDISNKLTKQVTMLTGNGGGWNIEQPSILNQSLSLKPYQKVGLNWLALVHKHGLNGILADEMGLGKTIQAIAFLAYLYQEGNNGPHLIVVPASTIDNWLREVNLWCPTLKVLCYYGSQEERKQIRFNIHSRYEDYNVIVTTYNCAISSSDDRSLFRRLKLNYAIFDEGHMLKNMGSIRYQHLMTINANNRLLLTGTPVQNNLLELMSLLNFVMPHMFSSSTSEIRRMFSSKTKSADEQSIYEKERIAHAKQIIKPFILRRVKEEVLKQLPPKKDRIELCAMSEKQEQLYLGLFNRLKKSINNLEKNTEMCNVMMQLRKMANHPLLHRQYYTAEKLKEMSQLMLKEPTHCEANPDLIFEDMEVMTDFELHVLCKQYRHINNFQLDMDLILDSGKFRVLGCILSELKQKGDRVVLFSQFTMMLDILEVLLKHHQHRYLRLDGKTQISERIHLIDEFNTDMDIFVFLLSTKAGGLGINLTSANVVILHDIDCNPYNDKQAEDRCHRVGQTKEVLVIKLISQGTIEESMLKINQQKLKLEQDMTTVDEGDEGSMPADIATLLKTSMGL
Sequence of UniProt Q13043 (Q13043 whole entry, looked up): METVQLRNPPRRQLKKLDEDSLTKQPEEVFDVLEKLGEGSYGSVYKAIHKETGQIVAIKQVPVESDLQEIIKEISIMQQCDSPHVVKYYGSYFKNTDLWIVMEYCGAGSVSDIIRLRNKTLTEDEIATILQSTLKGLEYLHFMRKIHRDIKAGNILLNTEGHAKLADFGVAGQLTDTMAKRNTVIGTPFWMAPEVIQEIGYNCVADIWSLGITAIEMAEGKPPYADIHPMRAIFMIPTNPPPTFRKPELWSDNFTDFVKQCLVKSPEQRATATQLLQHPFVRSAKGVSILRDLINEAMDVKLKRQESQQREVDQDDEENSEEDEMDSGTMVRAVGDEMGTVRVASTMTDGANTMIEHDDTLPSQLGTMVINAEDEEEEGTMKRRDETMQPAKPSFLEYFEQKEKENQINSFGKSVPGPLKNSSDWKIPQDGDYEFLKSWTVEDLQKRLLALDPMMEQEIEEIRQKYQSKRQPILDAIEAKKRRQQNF
Sequence of UniProt Q8NEM2 (Q8NEM2 whole entry, looked up): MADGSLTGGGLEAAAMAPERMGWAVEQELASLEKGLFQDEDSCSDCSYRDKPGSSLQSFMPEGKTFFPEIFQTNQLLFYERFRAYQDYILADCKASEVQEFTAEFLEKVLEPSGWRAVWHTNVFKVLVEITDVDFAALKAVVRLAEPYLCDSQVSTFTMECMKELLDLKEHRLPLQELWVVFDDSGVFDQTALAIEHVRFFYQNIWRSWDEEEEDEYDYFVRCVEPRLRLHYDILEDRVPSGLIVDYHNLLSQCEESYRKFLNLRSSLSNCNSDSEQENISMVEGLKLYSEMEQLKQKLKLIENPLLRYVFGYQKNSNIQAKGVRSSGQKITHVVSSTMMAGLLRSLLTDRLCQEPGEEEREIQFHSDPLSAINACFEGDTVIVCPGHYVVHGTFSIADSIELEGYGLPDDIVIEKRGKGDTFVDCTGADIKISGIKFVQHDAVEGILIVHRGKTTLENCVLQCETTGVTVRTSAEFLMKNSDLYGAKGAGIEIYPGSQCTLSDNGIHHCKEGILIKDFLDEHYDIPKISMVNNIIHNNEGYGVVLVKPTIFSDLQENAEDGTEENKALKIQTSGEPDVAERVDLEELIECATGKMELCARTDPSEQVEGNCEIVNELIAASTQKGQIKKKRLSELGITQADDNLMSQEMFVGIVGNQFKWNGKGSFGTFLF
Sequence of UniProt Q92540 (Q92540 whole entry, looked up): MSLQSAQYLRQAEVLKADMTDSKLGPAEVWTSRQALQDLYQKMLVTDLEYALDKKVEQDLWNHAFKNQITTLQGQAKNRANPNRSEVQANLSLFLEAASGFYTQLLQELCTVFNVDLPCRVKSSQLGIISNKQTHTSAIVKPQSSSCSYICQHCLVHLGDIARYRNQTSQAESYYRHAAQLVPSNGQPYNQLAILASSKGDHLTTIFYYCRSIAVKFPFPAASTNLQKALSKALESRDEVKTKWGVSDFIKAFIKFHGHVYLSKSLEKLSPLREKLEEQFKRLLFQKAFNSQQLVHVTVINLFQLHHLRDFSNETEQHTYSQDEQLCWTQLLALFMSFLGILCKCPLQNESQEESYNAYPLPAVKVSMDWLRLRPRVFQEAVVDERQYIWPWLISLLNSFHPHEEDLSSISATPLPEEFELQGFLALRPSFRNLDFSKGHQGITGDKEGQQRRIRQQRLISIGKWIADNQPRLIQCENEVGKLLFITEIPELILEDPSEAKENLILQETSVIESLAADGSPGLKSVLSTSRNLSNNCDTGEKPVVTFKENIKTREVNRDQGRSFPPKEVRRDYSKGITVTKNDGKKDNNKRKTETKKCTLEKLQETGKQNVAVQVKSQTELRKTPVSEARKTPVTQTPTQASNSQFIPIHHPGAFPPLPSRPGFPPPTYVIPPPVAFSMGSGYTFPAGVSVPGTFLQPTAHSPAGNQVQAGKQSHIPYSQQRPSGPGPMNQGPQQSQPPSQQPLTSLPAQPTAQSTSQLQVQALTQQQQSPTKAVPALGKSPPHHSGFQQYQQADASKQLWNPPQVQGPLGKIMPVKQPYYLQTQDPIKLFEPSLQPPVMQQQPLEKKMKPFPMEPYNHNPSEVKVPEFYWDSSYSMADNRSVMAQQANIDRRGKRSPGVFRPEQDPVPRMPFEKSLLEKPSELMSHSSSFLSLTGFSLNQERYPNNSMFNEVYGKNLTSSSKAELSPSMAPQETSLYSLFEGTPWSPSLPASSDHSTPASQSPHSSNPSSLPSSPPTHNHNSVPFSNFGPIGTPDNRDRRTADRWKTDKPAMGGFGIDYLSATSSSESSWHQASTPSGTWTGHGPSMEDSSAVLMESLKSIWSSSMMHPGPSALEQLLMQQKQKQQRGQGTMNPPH
Sequence of UniProt Q9UPR3 (Q9UPR3 whole entry, looked up): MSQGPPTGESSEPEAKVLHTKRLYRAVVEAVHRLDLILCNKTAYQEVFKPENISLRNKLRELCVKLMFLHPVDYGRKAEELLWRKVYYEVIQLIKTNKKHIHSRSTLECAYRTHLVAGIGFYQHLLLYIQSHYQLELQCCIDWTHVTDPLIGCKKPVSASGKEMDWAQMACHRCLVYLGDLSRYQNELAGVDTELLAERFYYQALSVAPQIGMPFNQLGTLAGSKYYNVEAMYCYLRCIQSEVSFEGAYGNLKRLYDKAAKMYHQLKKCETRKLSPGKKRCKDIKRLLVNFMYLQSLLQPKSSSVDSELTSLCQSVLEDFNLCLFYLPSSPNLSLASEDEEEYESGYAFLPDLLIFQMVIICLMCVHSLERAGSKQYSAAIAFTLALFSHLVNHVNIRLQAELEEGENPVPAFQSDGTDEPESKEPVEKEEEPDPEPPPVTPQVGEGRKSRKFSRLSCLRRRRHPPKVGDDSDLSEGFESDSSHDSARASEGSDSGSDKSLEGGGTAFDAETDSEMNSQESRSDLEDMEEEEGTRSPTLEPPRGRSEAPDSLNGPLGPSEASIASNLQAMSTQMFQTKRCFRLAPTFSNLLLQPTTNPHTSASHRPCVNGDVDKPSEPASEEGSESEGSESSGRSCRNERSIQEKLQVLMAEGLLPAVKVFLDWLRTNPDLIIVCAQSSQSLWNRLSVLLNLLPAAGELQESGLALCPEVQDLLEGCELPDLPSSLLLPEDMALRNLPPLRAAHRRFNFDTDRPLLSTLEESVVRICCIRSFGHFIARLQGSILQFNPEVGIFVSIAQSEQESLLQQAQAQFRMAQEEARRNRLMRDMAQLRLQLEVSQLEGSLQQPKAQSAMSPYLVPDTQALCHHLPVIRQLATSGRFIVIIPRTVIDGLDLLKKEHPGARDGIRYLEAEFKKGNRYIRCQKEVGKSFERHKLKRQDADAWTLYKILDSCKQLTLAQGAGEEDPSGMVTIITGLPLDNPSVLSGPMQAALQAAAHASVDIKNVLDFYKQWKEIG
Sequence of UniProt P29353 (P29353 whole entry, looked up): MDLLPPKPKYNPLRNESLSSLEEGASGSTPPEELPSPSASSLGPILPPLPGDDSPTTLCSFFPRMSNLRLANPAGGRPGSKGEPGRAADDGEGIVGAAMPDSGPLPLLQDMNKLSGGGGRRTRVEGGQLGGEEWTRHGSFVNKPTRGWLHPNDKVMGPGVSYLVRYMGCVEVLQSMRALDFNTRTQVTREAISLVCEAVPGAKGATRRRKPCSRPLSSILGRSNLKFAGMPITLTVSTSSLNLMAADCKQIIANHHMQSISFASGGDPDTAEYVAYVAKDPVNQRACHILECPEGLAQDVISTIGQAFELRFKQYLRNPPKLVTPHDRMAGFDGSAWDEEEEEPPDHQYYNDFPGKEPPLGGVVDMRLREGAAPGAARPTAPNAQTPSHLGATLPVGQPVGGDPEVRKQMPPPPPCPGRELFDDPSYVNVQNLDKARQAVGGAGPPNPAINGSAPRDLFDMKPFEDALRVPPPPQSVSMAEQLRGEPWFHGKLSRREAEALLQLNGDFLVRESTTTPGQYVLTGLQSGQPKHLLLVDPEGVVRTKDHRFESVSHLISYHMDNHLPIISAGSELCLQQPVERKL
Sequence of UniProt Q96EX1 (Q96EX1 whole entry, looked up): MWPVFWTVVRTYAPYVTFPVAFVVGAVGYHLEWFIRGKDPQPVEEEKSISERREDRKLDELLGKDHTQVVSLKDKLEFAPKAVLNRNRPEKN

Target | log2 fold change (vemurafenib) | log2 fold change [1] | log2 fold change (barasertib) | log2 fold change [2] | log2 fold change (volasertib) | log2 fold change [3] | log2 fold change [4] | log2 fold change [5] | log2 fold change (saracatinib) | log2 fold change (sotrastaurin)
TANGO6 (UniProt Q9C0B7) | 0.062 | -0.113 | 0.036 | 0.023 | 0.042 | -0.054 | -0.187 | 0.121 | -0.011 | 0.081
SNAP23 (UniProt O00161) | 0.013 | -0.025 | 0.041 | -0.009 | 0.034 | 0.033 | 0.025 | 0.014 | -0.011 | -0.001
SMG5 (UniProt Q9UPR3) | 0.009 | 0.048 | 0.047 | 0.029 | -0.006 | 0.068 | 0.038 | -0.004 | 0.05 | -0.024
SMG7 (UniProt Q92540) | 0.073 | 0.011 | 0.098 | 0.071 | -0.044 | 0.074 | -0.038 | -0.014 | 0.045 | -0.02
SP1 (UniProt P08047) | -0.115 | 0.056 | 0.045 | 0.015 | 0.043 | -0.008 | -0.061 | 0.019 | 0.037 | -0.154
SPAG5 (UniProt Q96R06) | -0.007 | 0.04 | 0.025 | -0.016 | -0.004 | -0.01 | -0.004 | -0.174 | 0.004 | 0.009
SNW1 (UniProt Q13573) | 0.019 | 0.01 | -0.019 | 0.07 | -0.021 | 0 | 0.191 | -0.037 | 0.016 | -0.037
STK24 (UniProt B4DR80) | 0.009 | 0.005 | 0 | -0.03 | -0.017 | 0.005 | 0.02 | -0.007 | 0.005 | 0.046
SPATA5 (UniProt Q8NB90) | 0.015 | 0.005 | 0.02 | -0.021 | -0.068 | 0.011 | -0.024 | -0.052 | -0.001 | 0.007
SH3GL1 (UniProt Q99961) | -0.002 | -0.01 | -0.019 | 0.044 | -0.004 | 0.018 | 0.044 | -0.022 | 0.011 | -0.03
TAF6L (UniProt Q9Y6J9) | -0.029 | 0.035 | -0.05 | -0.245 (active) | -0.007 | -0.015 | 0.018 | 0.022 | 0.029 | 0.05
STK4 (UniProt Q13043) | 0.058 | 0.047 | 0.029 | 0.002 | -0.046 | 0.023 | -0.019 | 0.168 | 0.029 | 0.199
SRP54 (UniProt P61011) | 0.02 | -0.024 | 0 | 0.068 | -0.024 | 0.017 | -0.059 | 0.006 | 0.043 | 0.028
SLC7A5 (UniProt Q01650) | -0.027 | -0.017 | -0.038 | -0.031 | 0.06 | -0.001 | -0.312 (active) | 0.183 | 0.056 | 0.046
TARBP1 (UniProt Q13395) | 0.019 | -0.004 | 0.02 | 0.025 | -0.032 | -0.047 | -0.053 | -0.034 | -0.055 | 0.038
SHC1 isoform 6 (UniProt P29353) | 0.028 | 0.003 | 0.008 | -0.027 | 0.01 | -0.035 | 0.635 (active) | -0.163 | -0.007 | 0.017
SLC16A1 (UniProt P53985) | 0.026 | -0.015 | -0.051 | 0.07 | 0.043 | -0.034 | -0.419 (active) | 0.256 (active) | -0.003 | 0.02
SVIP (UniProt Q8NHG7) | -0.014 | 0.014 | 0.051 | 0.079 | 0.095 | -0.11 | 0.033 | 0.005 | 0 | -0.086
SHCBP1 (UniProt Q8NEM2) | -0.016 | 0.003 | 0.041 | -0.041 | -0.044 | 0.027 | -0.091 | 0.022 | 0.027 | 0.019
SMIM12 (UniProt Q96EX1) | 0.023 | 0.024 | 0.106 | 0.129 | -0.004 | 0.08 | 0.355 (active) | -0.269 | 0.041 | 0.025
SYNRG (UniProt Q9UMZ2) | -0.006 | 0.022 | 0.015 | 0.037 | 0 | -0.019 | 0.017 | -0.1 | 0.013 | -0.009
SMARCAD1 isoform 2 (UniProt Q9H4L7) | 0.014 | 0.034 | 0.021 | -0.039 | -0.048 | 0.017 | -0.005 | -0.057 | 0.008 | 0.002
SPHK1 isoform 2 (UniProt Q9NYA1) | -0.009 | 0.034 | 0.008 | -0.051 | -0.022 | 0.171 | -0.003 | 0.056 | 0.086 | 0.029
SYF2 (UniProt O95926) | -0.012 | -0.042 | -0.039 | 0.096 | 0.038 | -0.044 | -0.043 | 0.028 | 0.015 | -0.008
SPATS2 (UniProt Q86XZ4) | -0.013 | 0.032 | 0.071 | -0.175 | -0.041 | 0.128 | 0.144 | 0.038 | -0.12 | 0.031
SLC38A10 (UniProt Q9HBR0) | 0.1 | -0.008 | 0.014 | 0.111 | -0.015 | -0.022 | -0.229 (active) | 0.022 | 0.024 | 0.015
SSX5 isoform 2 (UniProt O60225) | 0.143 | 0.062 | -0.065 | -0.188 | 0.013 | 0.031 | -0.926 (active) | 0.049 | – | –
SMTN isoform 6 (UniProt P53814) | 0.021 | 0.061 | 0.018 | -0.007 | -0.078 | -0.026 | -0.036 | -0.006 | 0.013 | -0.051
